SENP7 inh: SENP7 protease inhibition. Q9BQF6. recombinant SENP7, Z-RLRGG-aminoluciferin luminescence, 40 min. inhibition, % at 5 µM. 330,000 tested, 1.5% active;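 active = inhibition above about 50% at the single test dose, limit read from the data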;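 also: plate controls were DMSO with enzyme for no effect and no enzyme buffer wells for full effect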
SENP6 inh: SENP6 protease inhibition; Q9GZR1; Recombinant SENP6 catalytic domain, aminoluciferin luminescence; inhibition, % at 10 µM; 330,000 tested, 1.8% active;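 active = inhibition above about 50% at the single tested dose, limit read from the data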;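 also: plate controls were DMSO wells with enzyme for no effect and DMSO wells lacking enzyme for full effect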
Target sequence (Q9GZR1 628-1112 limits assumed): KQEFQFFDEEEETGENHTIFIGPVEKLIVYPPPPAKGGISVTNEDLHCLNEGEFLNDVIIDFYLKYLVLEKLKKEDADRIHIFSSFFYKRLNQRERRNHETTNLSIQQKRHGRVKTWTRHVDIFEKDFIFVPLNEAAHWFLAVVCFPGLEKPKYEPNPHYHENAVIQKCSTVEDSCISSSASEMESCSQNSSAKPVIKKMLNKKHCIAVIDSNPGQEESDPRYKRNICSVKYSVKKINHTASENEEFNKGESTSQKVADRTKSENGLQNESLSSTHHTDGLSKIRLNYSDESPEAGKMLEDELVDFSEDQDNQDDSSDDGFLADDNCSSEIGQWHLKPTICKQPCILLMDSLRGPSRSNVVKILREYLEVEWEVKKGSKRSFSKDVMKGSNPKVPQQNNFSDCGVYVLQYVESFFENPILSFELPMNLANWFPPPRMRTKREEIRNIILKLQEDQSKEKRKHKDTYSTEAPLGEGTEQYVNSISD
SENP8 block-1: SENP8 (human) protease inhibition | 360,000 tested, 0.64% active | Q96LD8 | AID 602440 | inhibition, % at 20 µM | recombinant SENP8, Nedd8 substrate fluorescence; in the data active = inhibition mostly above about 40%, no sharp cut-off; inactive = mostly below about 27%
SENP8 block-2: SENP8 protease inhibition | Q96LD8 | purified SENP8, Z-RLRGG-aminoluciferin cleavage, luminescence | inhibition, % at 10 µM | 330,000 tested, 1.2% active; in the data active = inhibition above about 50%
AHR activator: human AHR activation; P35869; AHR-responsive luciferase reporter cells, luminescence; activation, % at 5 µM; 320,000 tested, 2.5% active; in the data active = activation above about 47%;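 also: 0% = vehicle wells and 100% = reference agonist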
EBI2 antag: EBI2 (human) antagonism; P32249; EBI2 beta-arrestin recruitment, luminescence, 7a,25-OHC stimulated; inhibition, % at 5 µM; 360,000 tested, 0.81% active; AID 651636; in the data active = inhibition above about 38%;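 also: enzyme fragment complementation signal reports receptor beta-arrestin coupling in cells; 0% = agonist plus DMSO wells and 100% = wells without agonist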
EBI2 conf: EBI2 (human) antagonism, single concentration confirmation; shares compounds with EBI2 antag; EBI2 beta-arrestin luminescence, 7a,25-OHC antagonism; inhibition, % at 5 µM; 2,400 tested, 29% active;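 active = inhibition of at least 50%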
EBI2 ag: counter-screen for EBI2 antagonists: EBI2 agonist activity; shares compounds with EBI2 antag; EBI2-expressing cells, agonist mode, luminescence, 60 min; 0% vehicle, 100% 7α,25-dihydroxycholesterol control; activation, % at 5 µM; 2,400 tested, under 10 active;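 active = activation of at least 50%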
bGal counter: beta-galactosidase inhibition counter-screen | shares compounds with EBI2 antag | inhibition, % at 5 µM | 2,400 tested, 1% active | purified beta-galactosidase, luminescent Galacton Star, 15 min | AID 652176;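 active = replicate-average signal at least 3 plate SD below neutral wells, shown as high inhibition, flagging enzyme-inhibiting false positives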;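 also: 0% = DMSO wells with enzyme and 100% = wells lacking enzyme; higher means stronger loss of beta-gal luminescence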
* hit, by the source's call. A selection: hits, their analogues and other compounds. The true share with any hit is near 5%.

How did Cc1nnc(NC(=O)C2COc3ccccc3O2)s1 (stereo unspecified) do in these assays?
SENP7 inh: 5; SENP6 inh: -11; SENP8 block-1: 4; SENP8 block-2: -4; AHR activator: 8; EBI2 antag: -3

What do the screens show for `O=C(Cn1nnc(-c2ccccc2)n1)N/N=C/c1cc([N+](=O)[O-])ccc1O`?
SENP7 inh: 8; SENP6 inh: 42; SENP8 block-1: 26; SENP8 block-2: 16; AHR activator: 0; EBI2 antag: 55*; EBI2 conf: 41; EBI2 ag: 1; bGal counter: 6

Results for CCOC(=O)c1cn(-c2c(C)n(C)n(-c3ccccc3)c2=O)c2c(F)c(F)c(F)cc2c1=O ?
SENP7 inh: -7; SENP6 inh: 0; SENP8 block-1: 32; SENP8 block-2: -3; AHR activator: -2; EBI2 antag: 0

How did CCOc1ccc(-n2c(SCC(=O)N3CCC(C(=O)O)CC3)nc3ccccc3c2=O)cc1 do in these assays?
SENP7 inh: -4; SENP6 inh: 33; SENP8 block-1: 10; SENP8 block-2: 4; AHR activator: -2; EBI2 antag: -18

What do the screens show for `Cc1ccc(C(=O)CCC(=O)N(C)CC(=O)Nc2ccccc2Br)cc1`?
SENP7 inh: 6; SENP6 inh: 12; SENP8 block-1: 1; SENP8 block-2: -2; AHR activator: 0; EBI2 antag: 7

What do the screens show for `COc1cc(/C=C(\C#N)C(=O)c2c(C)[nH]c3ccccc23)cc(OC)c1OC`?
SENP7 inh: 9; SENP6 inh: 4; SENP8 block-1: 13; SENP8 block-2: -1; AHR activator: 5; EBI2 antag: 45*; EBI2 conf: 35; EBI2 ag: 3; bGal counter: 7

Results for Oc1ccc2[nH]ccc2c1 ?
SENP7 inh: 4; SENP6 inh: -14; SENP8 block-1: 3; SENP8 block-2: 4; AHR activator: 0; EBI2 antag: -6

What do the screens show for `O=C(O)C1CCN(C(=O)COc2ccc(Br)cc2)CC1`?
SENP7 inh: -2; SENP6 inh: 4; SENP8 block-1: -5; SENP8 block-2: 1; AHR activator: -2; EBI2 antag: 4

What do the screens show for `COc1ccc([C@H]2CC(=O)C=C(c3ccc(SC)cc3)C2)cc1`?
SENP7 inh: 6; SENP6 inh: 7; SENP8 block-1: -479; SENP8 block-2: -4; AHR activator: 4; EBI2 antag: 71*; EBI2 conf: 47; EBI2 ag: 0; bGal counter: -11

What do the screens show for `O=C(Nc1ccc2c(c1)OCCO2)C(c1cc2ccccc2o1)N1CCN(C/C=C/c2ccccc2)CC1` (stereo unspecified)?
SENP8 block-1: 16; EBI2 antag: 39*; EBI2 conf: 7; EBI2 ag: -2; bGal counter: -6

How did COc1ccc(S(=O)(=O)N2CCCCC2c2cc(C(=O)Nc3ccccc3)no2)cc1 (stereo unspecified) do in these assays?
SENP8 block-1: 16; EBI2 antag: -12

Results for C#Cc1ccc([C@H]2C=C(C(=O)N3CCN(Cc4ccc5c(c4)OCO5)CC3)O[C@@H](OCC)[C@@H]2CCCO)cc1 ?
SENP7 inh: -1; SENP6 inh: -13; SENP8 block-1: 3; SENP8 block-2: -14; AHR activator: -1; EBI2 antag: 55*; EBI2 conf: 22; EBI2 ag: 1; bGal counter: 5

How did COc1ccc(CCNC(=O)[C@@H](NC(=O)N2CC(=O)Nc3ccccc32)C(C)C)cc1OC do in these assays?
SENP7 inh: -4; SENP6 inh: -11; SENP8 block-1: 11; SENP8 block-2: -1; AHR activator: 0; EBI2 antag: -3

What do the screens show for `COc1ccc(-c2noc(N3CCC(C(=O)NCc4ccc(Cl)cc4)CC3)n2)cc1`?
SENP7 inh: -5; SENP6 inh: -22; SENP8 block-1: 0; SENP8 block-2: 1; AHR activator: -1; EBI2 antag: 47*; EBI2 conf: 14; EBI2 ag: -2; bGal counter: -15

How did Cc1cc(C)c(S(=O)(=O)Nc2ccc(N(C)C)cc2)c(C)c1-n1cnnn1 do in these assays?
SENP7 inh: 14; SENP6 inh: 2; SENP8 block-1: 6; SENP8 block-2: -2; AHR activator: 0; EBI2 antag: 65*; EBI2 conf: 33; EBI2 ag: 2; bGal counter: 3

Results for CC(C)CNC(=O)C1(C)CCCN1C(=O)CCc1cccs1 (stereo unspecified) ?
SENP8 block-1: 19; EBI2 antag: 0

What do the screens show for `COCn1c(-c2ccc(OC)c(OC)c2)nc2ccccc21`?
SENP7 inh: 14; SENP6 inh: 4; SENP8 block-1: -20; SENP8 block-2: -3; AHR activator: 7; EBI2 antag: 1

Results for O=C(COc1ccc(Cl)cc1)Nc1ccc(N2CCN(C(=O)c3ccco3)CC2)cc1 ?
SENP7 inh: -2; SENP6 inh: -10; SENP8 block-1: 7; SENP8 block-2: -4; AHR activator: 0; EBI2 antag: 54*; EBI2 conf: 33; EBI2 ag: 0; bGal counter: 4

What do the screens show for `COc1cccc(NC(=O)C2CCCO2)c1` (stereo unspecified)?
SENP7 inh: -7; SENP6 inh: -22; SENP8 block-1: 14; SENP8 block-2: -5; AHR activator: 1; EBI2 antag: 3

How did Cc1ccc(S(=O)(=O)NC(=O)Nc2ccc(OC(F)F)cc2)cc1 do in these assays?
SENP7 inh: 3; SENP6 inh: 4; SENP8 block-1: 31; SENP8 block-2: 5; AHR activator: -2; EBI2 antag: -5

What do the screens show for `COc1ccc(-n2c(Cc3cccn3C)nnc2SCC(=O)Nc2ccccc2C)cc1`?
SENP7 inh: 0; SENP6 inh: 1; SENP8 block-1: 5; SENP8 block-2: -1; AHR activator: -2; EBI2 antag: 55*; EBI2 conf: 23; EBI2 ag: -1; bGal counter: -6

How did Cc1ccc(CCNC(=O)CCSCc2ccc(Cl)cc2)cc1 do in these assays?
SENP7 inh: 5; SENP6 inh: -10; SENP8 block-1: 22; SENP8 block-2: -2; AHR activator: 4; EBI2 antag: -4

Results for CCN(CC(=O)Nc1c(F)cccc1F)C(=O)/C=C/c1ccc(C)cc1 ?
SENP7 inh: -4; SENP6 inh: 24; SENP8 block-1: 5; SENP8 block-2: 11; AHR activator: 1; EBI2 antag: 94*; EBI2 conf: 80*; EBI2 ag: -1; bGal counter: -6

High-throughput results (PubChem)
